Hits are enriched below; roughly 6.3% of the tested compounds scored in any of these assays.
ATXN2 expr inh – ATXN2 expression inhibition. Potency, µM (series often up to 57 µM), inactives show at the top dose activity change, negative = inhibition, actives largely listed as inhibitors. HEK-293 ATXN2-luciferase reporter, luminescence, 24 h. 360,000 compounds, 0.72% hits; also: % is scaled to controls: 0 for no effect and ±100 for the full control effect; nearly all actives have a fitted effect of over 55% in size
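qHTS (up to 57 uM final) was run with 24 h compound exposure of reporter cells at 37 °C. Each well was multiplexed: SteadyGlo luminescence measured ATXN2-luciferase expression after a fluorogenic Gly-Phe-AFC viability readout (25 uM final).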
ATXN viability – viability counter-screen for ATXN expression inhibitors; S2 cells (HEK-293 line with an ATXN2-luciferase reporter) viability, CellTiter-Fluor protease fluorescence, 24 h; Potency, µM (series often up to 56.7 µM), usual class: cytotoxic; 400,000 compounds, 0.49% hits; AID 651635; also: nearly all actives have a fitted effect of over 40% in size
VP16 counter – counter-screen for ROR gamma inhibitors: Gal4-VP16 reporter. Drosophila S2 Gal4-VP16 UAS-luciferase, luminescence, 20 h. Potency, µM (highest dose often 53.6 µM), for inactives: at the highest dose activity, negative = inhibition, hits mostly inhibitors. 310,000 compounds, 3.5% hits. AID 2546;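 also: Gal4-VP16 expression switched on by copper sulfate through the metallothionein promoter; % is scaled to controls: 0 for no effect and ±100 for the full control effect; nearly all actives have a fitted effect of over 50% in size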
TGFb SMAD3 inh – inhibitors of TGF-b signaling | Potency, µM (top dose mostly 46.1 µM), for inactives: at the top dose activity, negative = inhibition, usual class: inhibitors | 410,000 compounds, 1.2% hits | HepG2 CAGA-GFP TGF-b/SMAD3 reporter, GFP fluorescence, 18 h; TGF-beta stimulated, 500 pg/mL final | AID 588855; also: % is scaled to controls: 0 for no effect and ±100 for the full control effect; nearly all actives have a fitted effect of over 65% in size
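HEPG2 CAGA-GFP, 1000 cells/well; 2 h settle, 37 C; cpd via pin tool; TGF-b 500 pg/mL final; 18 h, 37 C; GFP imaging ex488/em500-530; %Activity normalised to -TGF-b and +DMSO controls; CRC fit, curve class.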
RORgamma inh – inhibitors of mouse ROR gamma transcriptional activity; Drosophila S2 Gal4-RORgamma UAS-luciferase reporter, 20 h; P51450; Potency, µM (top dose mostly 53.6 µM), for inactives: at the top dose activity change, negative = inhibition, hits mostly inhibitors; 310,000 compounds, 5.4% hits; also: % is scaled to controls: 0 for no effect and ±100 for the full control effect; nearly all actives have a fitted effect of over 60% in size
Target sequence (P51450 whole entry, looked up, the tested form may be a part): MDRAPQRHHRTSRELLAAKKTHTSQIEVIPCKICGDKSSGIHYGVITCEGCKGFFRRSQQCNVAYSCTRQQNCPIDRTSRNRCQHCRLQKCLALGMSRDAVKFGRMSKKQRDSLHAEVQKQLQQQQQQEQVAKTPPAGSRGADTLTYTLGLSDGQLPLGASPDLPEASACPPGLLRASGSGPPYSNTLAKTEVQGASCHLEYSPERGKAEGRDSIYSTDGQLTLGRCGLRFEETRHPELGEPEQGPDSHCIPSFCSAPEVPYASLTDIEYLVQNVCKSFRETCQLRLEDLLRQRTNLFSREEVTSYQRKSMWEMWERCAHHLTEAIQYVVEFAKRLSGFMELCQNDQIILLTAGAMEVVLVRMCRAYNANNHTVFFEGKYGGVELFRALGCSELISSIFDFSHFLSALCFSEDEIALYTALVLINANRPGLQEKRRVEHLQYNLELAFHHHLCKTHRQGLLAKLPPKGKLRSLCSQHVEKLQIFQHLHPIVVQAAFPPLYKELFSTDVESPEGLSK
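ROR gamma transcriptional activity was tracked as Gal4-UAS luciferase output in stably transfected Drosophila Schneider cells, with compound added 1 hr before 700 uM copper sulfate induction and a 20 hr ambient-temperature incubation.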
HepG2 tox – HepG2 cytotoxicity, counter-screen for TGF-b inhibitors; AID 588856; 410,000 compounds, 0.76% hits; HepG2 CAGA-GFP viability, ATP luminescence, 18 h; Potency, µM (series often up to 46.1 µM), without a hit: at the top dose activity change, negative = cytotoxicity, usual class: cytotoxic
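HepG2 CAGA-GFP cells (1000/well, DMEM with 1% FBS) received compound, then TGF-beta at 500 pg/mL final, and were incubated 18 hours at 37 degrees C. Viability was read by CellTiter-Glo luminescence. Media-only wells were set as complete cell-killing and DMSO as no toxicity.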
Starred values were filed as active, the others as inactive; i = inactive; ? = inconclusive; . = no result shown; [ ] = remark or other dose. Calls follow the shape of the dose curve; as a rule, active = well fitted curve in the direction sought with a large enough effect; inconclusive = small, poorly fitted or top-dose-only effect, or another doubt; inactive = no such curve, though single readings can be large; an effect the other way counts as inactive or inconclusive. Potency is read from the fitted curve at half-maximal effect.

SMILES	ATXN2 expr inh	ATXN viability	VP16 counter	TGFb SMAD3 inh	RORgamma inh	HepG2 tox
Cc1cc(C)nc(SCNC(=O)c2ccccc2)n1	19%	i	4µM*	-28%	2.8µM*	13%
Cc1ccc(N/C(N)=N/c2nc3c(c(=O)[nH]2)CCCC3)c(C)c1	-8%	i	-8%	7%	9%	-17%
CCOc1ccc(C2NC(=O)C(C#N)=C(S)N2c2cccc(C)c2)cc1OC (stereo not drawn)	.	i	-11%	-22%	-34%	-1%
COc1ccc(-n2c(C)nc3cc(C(=O)NCCN4CCOCC4)ccc32)cc1	-7%	i	6%	2%	1%	5%
Cc1ccc(NC(=O)c2cc3nc(C)cc(C)n3n2)cc1	-31%	i	10µM*	?	6.3µM*	0%
O=C(CC1C(=O)N(c2ccc(F)cc2)C(=O)N1Cc1ccc2c(c1)OCO2)Nc1ccc(F)cc1 (stereo not drawn)	5%	?	.	10%	.	-22%
C[C@H]1CN([C@@H](C)CO)C(=O)Cc2cc(NC(=O)Nc3ccccc3)ccc2O[C@H]1CN(C)Cc1ccccc1	?	28µM*	.	?	.	-82%
Cc1cscc(C)c1=S	.	.	.	0%	.	-8%
CCc1ccc(NC(=S)NCc2ccccc2)cc1	-8%	i	?	-10%	2.2µM*	17%
Cc1cccc(Cn2c(Cc3ccccc3)nc3ccccc32)c1	-1%	?	4.5µM*	-11%	3.2µM*	-85%
Cc1ccc(Cl)c(NC(=S)N(CCCN2CCOCC2)Cc2ccco2)c1	-6%	i	?	-7%	8.9µM*	-5%
CC(=O)c1cccc(NC(=O)COC(=O)c2ccc(S(C)(=O)=O)c([N+](=O)[O-])c2)c1	18%	i	-6%	10µM*	?	-105%
CCOc1ccc(CCNC(=O)CSc2nnnn2-c2ccccc2Cl)cc1OCC	-28%	i	.	1%	.	-18%
CN(C1CCCCC1)S(=O)(=O)c1ccc(NC(=S)NC(=O)c2cccs2)cc1	-33%	?	?	-11%	5.6µM*	-1%
COc1ccc(NC(=S)Nc2ccccn2)cc1	21%	i	7.1µM*	-15%	2.8µM*	15%
COc1cccc(C(=O)Nc2nc(-c3ccc(S(=O)(=O)N4CCOCC4)cc3)cs2)c1	16µM*	?	.	8%	-27%[0.365 µM]	-2%
O=C(CSc1nc(-c2ccccc2)nc2ccccc12)Nc1nccs1	-34%	i	?	-23%	11µM*	-44%
Cc1cccc(N(CC(=O)Nc2ccc(Br)cc2)S(C)(=O)=O)c1C	0%	?	.	?	.	-43%
CC(=O)N[C@H]1[C@@H]([C@H](O)[C@H](O)CO)OC(C(=O)O)=C[C@@H]1N=C(N)N	-2%	.	.	.	.	.
Cc1nc2ccccc2n1CC(O)COc1ccc(Br)cc1 (stereo not drawn)	-22%	i	14µM*	-29%	?	-24%
O=C(O)C1=CC(c2ccc(Br)cc2)n2ncnc2N1 (stereo not drawn)	-1%	i	.	0%	.	-11%
COc1ccc(CCNC(=O)C2COc3ccccc3C2)cc1OC (stereo not drawn)	-2%	i	.	-3%	.	1%
CCC1ON(C(C)C)C2c3nc4ccccc4n3CC12 (stereo not drawn)	-4%	i	1%	1%	-19%	5%
Fc1ccc2[nH]c3c(N4CCc5ccccc5C4)ncnc3c2c1	?	?	3.2µM*	?	11µM*	-76%
COc1ccc(NS(=O)(=O)c2ccc(NC(=O)c3ccc(N(C)S(C)(=O)=O)cc3)cc2)c(OC)c1	-10%	?	11µM*	?	?	2%
CC(C)c1cccc(NC(=O)COC(=O)c2ccccc2OCc2cccc(Br)c2)c1	.	.	.	-22%	.	-25%
CC(C)(C)c1ccc(C(=O)NNC(=S)NCc2ccco2)cc1	25%	i	-25%	-11%	10µM*	-3%

Screening results deposited in PubChem by National Center for Advancing Translational Sciences (NCATS).
